Measurements taken from PubChem BioAssay (Tox21).
“And” between values parts separate entries of the source, which are not always exact repeats. Identical values can stand only once. Results filed as inconclusive are left out. The source holds several records for some structures; these can differ, active in one and inactive in another. The source made the active and inactive calls. Calls follow the shape of the dose curve; as a rule, active = well fitted curve in the direction sought with a large enough effect in the repeat runs; inconclusive = weak or mixed curves; inactive = no such curve, though single readings can be large; an effect the other way counts as inactive or inconclusive.

How the values were obtained:
[1] = A CellTox Green Cytotoxicity Assay to monitor cytotoxicity in HEK293 cells - 40 hour (AID 1224871); also: nearly all actives have a fitted effect of over 45% in size; also: potency is read from the fitted curve at half-maximal effect
Summary of the method: (§1)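 Cytotoxicity was tracked continuously in HEK293 cells by a DNA-binding dye excluded from viable cells. Compounds were transferred in DMSO 5 h after seeding; fluorescence was recorded at intervals up to 40 h.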

[2] = qHTS RealTime-Glo MT Cell Viability Assay in HEK293 cells - 16 hour (AID 1224872); also: nearly all actives have a fitted effect of over 50% in size; also: potency is read from the fitted curve at half-maximal effect
Summary of the method: (§2)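 Viability tracked continuously by luminescence as live cells reduce a prosubstrate for NanoLuc; HEK293 cells preincubated 5 h, compound-treated at 37 C, and read at 0, 8, 16, 24, 32 and 40 h.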

[3] = qHTS RealTime-Glo MT Cell Viability Assay in HepG2 cells - 8 hour (AID 1224873); also: nearly all actives have a fitted effect of over 55% in size
Summary of the method: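 Real-time viability: cells seeded at 600 per well together with NanoLuc and cell-permeant prosubstrate, compounds added after 5 h incubation. Luminescence tracked at 0, 8, 16, 24, 32 and 40 h of exposure.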

[4] = qHTS RealTime-Glo MT Cell Viability Assay in HEK293 cells - 40 hour (AID 1224874); details: RealTime-Glo luminescence; max response: stronger effect = lower value; also: nearly all actives have a fitted effect of over 50% in size; also: potency is read from the fitted curve at half-maximal effect
Summary of the method: (§3)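 Nonlytic bioluminescent viability monitoring. HEK293 at 600 cells/well with reagent; 5 h settle; compound transfer by pintool; plates held at 37 C and read at set time points.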

[5] = A CellTox Green Cytotoxicity Assay to monitor cytotoxicity in HEK293 cells - 24 hour (AID 1224875); also: series mostly up to about 77 µM; nearly all actives have a fitted effect of over 45% in size
Summary of the method: as §1

[6] = A CellTox Green Cytotoxicity Assay to monitor cytotoxicity in HepG2 cells - 16 hour (AID 1224876); also: nearly all actives have a fitted effect of over 45% in size
Summary of the method: (§4)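 Real-time, homogeneous cytotoxicity readout: dead-cell DNA staining by CellTox Green in HepG2 monolayers, fluorescence measured at timed intervals up to 40 h of continuous compound exposure.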

[7] = qHTS RealTime-Glo MT Cell Viability Assay in HepG2 cells - 32 hour (AID 1224877); also: nearly all actives have a fitted effect of over 55% in size
Summary of the method: (§5)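 Viability was tracked continuously by NanoLuc luminescence from prosubstrate reduced by living HepG2 cells, at successive time points over 40 h of compound exposure. Cells with reagent were preincubated 5 h at 37 °C before compound addition.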

[8] = A CellTox Green Cytotoxicity Assay to monitor cytotoxicity in HepG2 cells - 24 hour (AID 1224878); also: nearly all actives have a fitted effect of over 45% in size; also: potency is read from the fitted curve at half-maximal effect
Summary of the method: as §4

[9] = qHTS RealTime-Glo MT Cell Viability Assay in HEK293 cells - 0 hour (AID 1224880)
Summary of the method: as §3

[10] = A CellTox Green Cytotoxicity Assay to monitor cytotoxicity in HEK293 cells - 32 hour (AID 1224881); also: nearly all actives have a fitted effect of over 40% in size; also: potency is read from the fitted curve at half-maximal effect
Summary of the method: as §1

[11] = A CellTox Green Cytotoxicity Assay to monitor cytotoxicity in HepG2 cells - 0 hour (AID 1224882); also: nearly all actives have a fitted effect of over 35% in size
Summary of the method: as §4

[12] = A CellTox Green Cytotoxicity Assay to monitor cytotoxicity in HepG2 cells - 32 hour (AID 1224883); also: nearly all actives have a fitted effect of over 50% in size; also: potency is read from the fitted curve at half-maximal effect
Summary of the method: as §4

[13] = A CellTox Green Cytotoxicity Assay to monitor cytotoxicity in HEK293 cells - 8 hour (AID 1224884); also: nearly all actives have a fitted effect of over 35% in size; also: potency is read from the fitted curve at half-maximal effect
Summary of the method: as §1

[14] = qHTS RealTime-Glo MT Cell Viability Assay in HepG2 cells - 16 hour (AID 1224885); also: nearly all actives have a fitted effect of over 50% in size
Summary of the method: as §5

[15] = qHTS RealTime-Glo MT Cell Viability Assay in HEK293 cells - 24 hour (AID 1224886); also: nearly all actives have a fitted effect of over 50% in size; also: potency is read from the fitted curve at half-maximal effect
Summary of the method: as §2

[16] = qHTS RealTime-Glo MT Cell Viability Assay in HEK293 cells - 8 hour (AID 1224887)
Summary of the method: as §3

[17] = qHTS RealTime-Glo MT Cell Viability Assay in HepG2 cells - 0 hour (AID 1224889); also: nearly all actives have a fitted effect of over 50% in size
Summary of the method: as §5

[18] = A CellTox Green Cytotoxicity Assay to monitor cytotoxicity in HepG2 cells - 8 hour (AID 1224890); also: nearly all actives have a fitted effect of over 45% in size
Summary of the method: as §4

[19] = A CellTox Green Cytotoxicity Assay to monitor cytotoxicity in HepG2 cells - 40 hour (AID 1224879); also: nearly all actives have a fitted effect of over 40% in size; also: potency is read from the fitted curve at half-maximal effect
Summary of the method: as §4

[20] = A CellTox Green Cytotoxicity Assay to monitor cytotoxicity in HEK293 cells - 16 hour (AID 1224888); also: nearly all actives have a fitted effect of over 35% in size
Summary of the method: as §1
% is scaled to controls: 0 for no effect and ±100 for the full control effect.

CCc1cc(C(N)=S)ccn1
inactive: Potency [1] | Potency [2] | outcome [3] | max response [4] 1.51% and 1.72% and 1.47% | Potency [5] | Potency [6] | outcome [7] | Potency [8] | Potency [9] | Potency [10] | Potency [11] | Potency [12] | Potency [13] | Potency [14] | Potency [15] | Potency [16] | Potency [17] | Potency [18]

CCCCC/C(C=O)=C\c1ccccc1
inactive: Potency [1] | Potency [2] | outcome [3] | max response [4] -12% and 4.41% and 0.735% | Potency [5] | Potency [6] | outcome [7] | Potency [8] | Potency [9] | Potency [10] | Potency [11] | Potency [12] | Potency [13] | Potency [14] | Potency [15] | Potency [16] | Potency [17] | Potency [18]

COC1=CC(=O)C[C@@H](C)[C@]12Oc1c(Cl)c(OC)cc(OC)c1C2=O
inactive: Potency [1] | Potency [2] | outcome [3] | max response [4] -25.7% | Potency [5] | Potency [6] | outcome [7] | Potency [9] | Potency [10] | Potency [11] | Potency [14] | Potency [15] | Potency [16] | Potency [20] | Potency [17] | Potency [18]
active: Potency [19] 24.3 µM and 21.9 µM and 26.8 µM | Potency [12] 34.4 µM
24.3 µM (active) and inactive: Potency [13]
38.6 µM (active) and inactive: Potency [8]

C1CNCCN1
inactive: Potency [1] | Potency [2] | outcome [3] | max response [4] 0.515% and 0.916% | Potency [5] | Potency [6] | outcome [7] | Potency [8] | Potency [9] | Potency [10] | Potency [11] | Potency [12] | Potency [13] | Potency [14] | Potency [15] | Potency [16] | Potency [17] | Potency [18]

CC(=O)/C=C/C1=C(C)CCCC1(C)C
inactive: Potency [1] | Potency [2] | outcome [3] | max response [4] -10% and 2.42% and 0.0931% | Potency [5] | Potency [6] | outcome [7] | Potency [8] | Potency [19] | Potency [9] | Potency [10] | Potency [11] | Potency [12] | Potency [13] | Potency [14] | Potency [15] | Potency [16] | Potency [20] | Potency [17] | Potency [18]

Cc1cnc(NC(=O)C2=C(O)c3ccccc3S(=O)(=O)N2C)s1
inactive: Potency [1] | Potency [2] | outcome [3] | max response [4] 6.82% and -5.33% and 4.88% | Potency [5] | Potency [6] | outcome [7] | Potency [8] | Potency [19] | Potency [9] | Potency [10] | Potency [11] | Potency [12] | Potency [13] | Potency [14] | Potency [15] | Potency [16] | Potency [20] | Potency [17] | Potency [18]

COC(=O)C1CCC(C(=O)OC)CC1 (stereo unspecified)
inactive: Potency [1] | Potency [2] | outcome [3] | max response [4] 7.05% and -2.3% and 3.36% | Potency [5] | Potency [6] | outcome [7] | Potency [8] | Potency [19] | Potency [9] | Potency [10] | Potency [11] | Potency [12] | Potency [13] | Potency [14] | Potency [15] | Potency [16] | Potency [17] | Potency [18]

CC(C)(C)CC(C)(C)c1ccc(O)c(-n2nc3ccccc3n2)c1
active: Potency [4] 49.7 µM
inactive: Potency [1] | outcome [3] | max response [4] -13.8% and -3.1% | Potency [5] | Potency [6] | Potency [8] | Potency [19] | Potency [9] | Potency [10] | Potency [11] | Potency [12] | Potency [13] | Potency [14] | Potency [16] | Potency [17] | Potency [18]
44.3 µM (active) and inactive: Potency [2]
49.7 µM (active) and inactive: Potency [15]

NC(=O)OCC(COC(N)=O)c1ccccc1
inactive: Potency [1] | Potency [2] | outcome [3] | max response [4] 1.64% and -0.593% | Potency [5] | Potency [6] | outcome [7] | Potency [8] | Potency [19] | Potency [9] | Potency [10] | Potency [11] | Potency [12] | Potency [13] | Potency [14] | Potency [15] | Potency [16] | Potency [17] | Potency [18]

C#C[C@]1(O)CC[C@H]2[C@@H]3CCC4=CC(=O)CC[C@@H]4[C@H]3CC[C@@]21CC
active: Potency [4] 43.6 µM
inactive and 43.6 µM (active): Potency [12]
inactive: outcome [3] | max response [4] -17.5% | Potency [6] | outcome [7] | Potency [9] | Potency [11] | Potency [13] | Potency [14] | Potency [16] | Potency [17] | Potency [18]
43.6 µM (active) and inactive: Potency [2] | Potency [15]
49.1 µM (active) and inactive: Potency [1] | Potency [10]

COc1cc(O)c(C(=O)c2ccccc2)cc1S(=O)(=O)O
inactive: Potency [1] | Potency [2] | outcome [3] | max response [4] 0.237% and 12.7% and -17.6% | Potency [5] | Potency [6] | outcome [7] | Potency [8] | Potency [19] | Potency [9] | Potency [10] | Potency [11] | Potency [12] | Potency [13] | Potency [14] | Potency [15] | Potency [16] | Potency [20] | Potency [17] | Potency [18]

Cc1cccc2ccccc12
inactive: Potency [1] | Potency [2] | outcome [3] | max response [4] 3.52% and 3.07% | Potency [5] | Potency [6] | outcome [7] | Potency [8] | Potency [9] | Potency [10] | Potency [11] | Potency [12] | Potency [13] | Potency [14] | Potency [15] | Potency [16] | Potency [17] | Potency [18]
